GPR151 activ – activators of human GPR151; actives 1% (n = 650,000); PathHunter beta-arrestin GPR151 cells, luminescence; activation, % at 11.2 µM; AID 1508602; Q8TDV0; in the data active means activation above about 4.9%;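 further: 0% = median of compound wells and 100% = cells with positive control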
MITF inh – inhibitors of human MITF; AlphaScreen MITF homodimerization, bead proximity signal; inhibition, % at 2.6 µM; actives 0.91% (n = 650,000); in the data active means inhibition above about 50%;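 further: 0% = vehicle wells with protein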
Target sequence (O75030 whole entry, looked up): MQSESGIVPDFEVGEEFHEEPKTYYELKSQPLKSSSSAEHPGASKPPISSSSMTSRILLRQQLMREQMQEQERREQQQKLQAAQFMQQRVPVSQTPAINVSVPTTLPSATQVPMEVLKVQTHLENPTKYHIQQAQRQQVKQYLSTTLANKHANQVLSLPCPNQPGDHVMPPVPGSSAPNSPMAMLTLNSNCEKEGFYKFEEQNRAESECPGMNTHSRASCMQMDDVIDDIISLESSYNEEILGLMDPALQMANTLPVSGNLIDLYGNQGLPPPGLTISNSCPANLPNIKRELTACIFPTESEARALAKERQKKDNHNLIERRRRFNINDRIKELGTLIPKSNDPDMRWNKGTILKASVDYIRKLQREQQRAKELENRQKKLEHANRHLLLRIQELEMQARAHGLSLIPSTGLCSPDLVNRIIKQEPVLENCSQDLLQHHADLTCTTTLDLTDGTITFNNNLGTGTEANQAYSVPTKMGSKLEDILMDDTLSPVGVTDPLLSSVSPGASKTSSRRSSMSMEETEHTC
TEAD-YAP inh – TEAD-YAP interaction inhibition; HEK-TIYL cells, TEAD-Gal4/YAP UAS-luciferase luminescence; inhibition, % at 9.12 µM; actives 1.4% (n = 640,000); in the data active means inhibition above about 32%;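 further: 0% = median of test compound wells and 100% = reference inhibitor wells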
FBW7 act – human FBW7 E3 ligase activation, primary screen; Q969H0; AlphaScreen FBW7–phospho-cyclin E peptide binding, activator screen; normalized activity (activation), % at 26.1 µM; actives 0.13% (n = 650,000); AID 1259310; in the data active means normalized activity above about 1.9%;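 further: purified mutant Fbw7 with reduced substrate affinity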
MITF inh conf – confirmation of human MITF inhibitors; AlphaScreen MITF homodimerization, biotin/His-MITF beads; actives 16% (n = 4,700); inhibition, % at 2.6 µM; shares compounds with MITF inh; AID 1259372;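 active means inhibition above a cutoff derived from the DMSO control wells, cut at about 28% in these data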;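 further: 0% = MITF dimer wells with DMSO only; inhibitors lower the bead chemiluminescence by keeping MITF from dimerizing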
AlphaScreen DR – AlphaScreen optical interference, dose response counter-screen. shares compounds with MITF inh. AlphaScreen optical interference counterscreen, cell-free. IC50, µM. actives 6% (n = 480). AID 1259373; call rule not given here
AlphaScreen intf2 – counter-screen: compounds optically interfering with AlphaScreen; shares compounds with MITF inh; LysRS AlphaScreen counterscreen, signal interference, triplicate; inhibition, % at 2.6 µM; actives 7.6% (n = 4,700); AID 1259376;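 active means inhibition above a cutoff derived from the DMSO control wells, cut at about 30% in these data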
The depositor's hits bear a star; . = not tested or not shown; ! = not active in a repeat. Shown are actives, neighbours in structure and some others; about 3.4% of the full set was active somewhere.

SMILES	GPR151 activ	MITF inh	TEAD-YAP inh	FBW7 act	MITF inh conf	AlphaScreen intf2	others
CCc1ccc(N(CC(=O)NCCSc2ccccc2)S(C)(=O)=O)cc1	1.7	13.8	10.8	0.5	.	.
COc1ccccc1N1CCN(c2ncc(C(=O)N3CCN(c4ccccn4)CC3)c3ccccc23)CC1	-1.2	12.6	1.2	0.6	.	.
Cc1c(CN2CCN(C3CCN(C(C)C)CC3)C(CCO)C2)cnn1C (stereo unspecified)	0.1	83.9*	-0.2	-0.1	-2.7	-8.8
COc1cccc2c1OC1(CCN(C(=O)Cc3ccccc3)CC1)OC2	0.8	18.4	6.9	0.1	.	.
Cc1ccc(-c2nnc3s/c(=C\c4ccco4)c(=O)n23)cc1	-1.0	63.6*	10.1	0.1	75.0*	-5.5	AlphaScreen DR=>6.48
CC(=O)SCC(=O)N=c1sc2cc(Br)ccc2n1C	-2.1	-8.9	-2.9	-0.1	.	.
CCCCN(C)c1nnc(NC(=O)Nc2ccc(CC(=O)OCC)cc2)s1	-0.4	6.5	2.3	0.1	.	.
Cc1cc2c(c(=O)[nH]1)C(=O)O/C2=C\c1ccco1	-0.2	61.5*	0.2	-1.2	62.3*	4.9	AlphaScreen DR=>9.3
O=S(=O)(c1ccc(F)cc1)N1CCN(Cc2cccc(Cl)c2)CC1	1.1	59.6*	1.2	-0.1	5.5	13.8
CC(C)c1ccc(OCC(=O)NCCS(=O)(=O)N2CCc3ccccc32)cc1	0.8	80.5*	3.2	-0.1	-7.2	-2.3
Cc1cccc(NC(=O)CSc2cn(Cc3ccccc3Cl)c3ccccc23)c1	-1.5	-10.2	6.9	0.3	.	.
Cc1ccc(NC(=S)N2CCN(c3ccccn3)CC2)c(C)c1	0.8	13.1	-3.3	0.1	.	.
COC(=O)C1=C(C)N(Cc2ccccc2)C(=O)/C1=C\c1ccc(C)cc1	0.7	5.5	0.5	-0.3	.	.
Cc1nc(-c2ccc3cnc(Nc4ccc(-n5cnc(N6CCOCC6)n5)cc4)nc3c2)n[nH]1	-0.4	42.2	28.6	0.6	.	.
COc1ccc(Cn2c(O)c(C=Nc3ccc(C(=O)O)c(O)c3)c3ccccc3c2=O)cc1	-1.4	9.7	3.4	-0.1	.	.
N#CCCN(CC(=O)c1ccc(Br)cc1)Cc1ccco1	-0.5	62.6*	-4.7	-0.1	0.3	9.1
Cc1ccc(NC(=O)c2cc(-c3ccc(F)cc3)nc3ccccc23)cc1Cl	-1.5	9.1	-30.7	0.0	.	.
Cc1cc(Cl)ccc1OCC(=O)Nc1ccc(Cl)cn1	-0.2	8.7	-29.1	0.0	.	.
COc1cccc(C(=O)Nn2nnc3ccccc3c2=O)c1	-1.3	2.5	-20.1	0.2	.	.
Clc1cccc(CN2CCN(CC3CC4C=CC3C4)CC2)c1 (stereo unspecified)	0.8	73.6*	-1.0	-0.1	13.4	18.0
CCSc1nc(C)c(C(=O)Nc2ccccc2C)c(-c2ccc(Cl)cc2)c1C#N	-0.2	0.0	-5.5	0.0	.	.
O=C(Nc1nc2ccc(Cl)cc2s1)c1ccc(S(=O)(=O)N2CCc3ccccc3C2)cc1	-0.4	7.8	4.7	-0.1	.	.
COc1ccc(CN2CCN(Cc3cccc(C)c3)CC2)c(OC)c1OC	1.0	33.4	1.8	-0.1	.	.
COc1ccccc1CN1CCN(Cc2ccccn2)CC1	1.2	65.3*	-0.9	-0.1	1.3	16.5
O=C(CNCCCN1CCOCC1)Nc1ccc(C(=O)N2CCCCC2)cc1	-1.1	85.2*	-3.3	0.2	3.5	20.0
SMILES	GPR151 activ	MITF inh	TEAD-YAP inh	FBW7 act	MITF inh conf	AlphaScreen intf2	others
CCOc1ccc(CCNC(=O)c2c(-c3ccccc3Cl)noc2C)cc1OCC	-0.4	6.9	-4.1	-0.3	.	.
CCOC(=O)c1ccc(NC(=O)CSc2ccc(F)cc2)cc1	-0.5	53.9*	-2.8	0.1	4.1	12.4
COc1ccc(C(=O)Nc2ncc(Cc3cc(Cl)ccc3Cl)s2)cc1OC	-0.6	67.6*	-3.2	0.8	-6.1	0.8
COc1ccc(OCCN2CCN(S(=O)(=O)c3ccc4c(c3)OCCO4)CC2)cc1	-0.8	85.4*	-5.5	-0.4	6.5	16.5
O=C1N=c2ccc([N+](=O)[O-])cc2=C1c1sc(NS(=O)(=O)c2ccccc2)nc1O	0.0	64.2*!	8.0	-0.3	11.1	23.1
COc1cc(CN2CCC(C(=O)N3CCCC(C)C3)CC2)ccc1O (stereo unspecified)	2.0	23.8	5.5	0.2	.	.
O=C(CNCCN1CCOCC1)Nc1ccc(N2CCCC2)cc1	1.9	73.2*	5.8	-0.1	28.7*	59.6*
COc1ccc(C(=O)N2CCN(Cc3ccc4c(c3)OCO4)CC2)cc1	-0.3	54.7*	-2.9	-0.1	4.0	13.8
CN1CCC(N(C)Cc2cccc(F)c2)CC1	-0.2	58.7*	-3.9	0.3	-1.1	3.0
O=C(O)c1coc(CNC(=O)c2cocc2C(=O)O)c1	0.0	64.2*	9.2	0.1	50.4*	14.4	AlphaScreen DR=>6.48
COc1ccccc1CNC(=O)CCSCc1ccccc1F	-2.0	6.0	3.8	0.0	.	.
COc1cc(CN2CCN(C(=O)CC(C)C)CC2)cc(OC)c1	0.5	52.7*	2.2	-0.1	10.9	9.7
CCN(Cc1ccccc1)C(=O)C1CCN(Cc2cccc(OC)c2)CC1	-1.6	52.1*	-4.4	-0.1	11.9	8.3
CN(C)c1ccc(NC(=O)CCC(=O)O)cc1	0.3	-0.3	-12.1	-0.1	.	.
CCc1ccc(CN2CCN(Cc3cc(OC)c(O)c(OC)c3)CC2)cc1	-0.9	65.8*	-4.7	0.0	50.7*	7.1	AlphaScreen DR=>5.79
c1ccc2c(c1)OC[C@H](c1nc3ccc(-c4ccncc4)cc3[nH]1)O2	-0.3	17.5	-30.6	0.0	.	.
CC(=O)N1CCN(CC(=O)N2CCc3ccccc3C2)CC1	3.0	82.8*	7.2	0.1	13.8	9.3
CCOc1ccc(NC(=O)c2ccc(OC)cc2)c([N+](=O)[O-])c1	0.1	11.3	-34.6	-0.2	.	.
COC(=O)c1cccc(NS(=O)(=O)c2cccc([N+](=O)[O-])c2)c1C	-1.0	12.4	-0.3	0.4	.	.
COCc1c(C(=O)N/N=C/c2ccc(Cl)cc2)nnn1-c1nonc1N	-0.5	5.7	4.4	0.1	.	.
COC(=O)C(C)NC(=O)C(Cc1c[nH]c2ccccc12)NC(C)=O (stereo unspecified)	0.2	2.4	5.3	0.8	.	.
CC(=O)C(Cc1ccccc1)NC(=O)CN1CCN(C/C=C/c2ccccc2)CC1 (stereo unspecified)	-1.2	62.1*	3.6	0.1	14.1	14.4
O=C(NNC(=S)Nc1ccccc1C(F)(F)F)c1ccccn1	-2.1	112.9*	-37.2	-0.8	103.6*	100.2*
C=CCc1ccccc1OCCOCCN1CCOCC1	2.6	72.3*	-1.8	0.1	10.5	16.9
Cc1cccc(N2CCN(C(=O)c3ccc(N4CC5CC(C4)c4cccc(=O)n4C5)c(NC(=O)c4ccncc4)c3)CC2C)c1 (stereo unspecified)	2.7	1.1	3.1	-0.1	.	.
COc1ccccc1CN1CCCCCC1	1.1	17.5	1.6	-0.1	.	.
O=C(O)c1ccc(CS(=O)(=O)c2ccccc2)o1	0.1	55.9*	5.9	-0.7	74.2*	13.5	AlphaScreen DR=>6.48
